About 13,000 (27%) of roughly 48,000 compounds showed an effect of 50% or more. The list shows a part of the results.
These compounds were tested on Wolbachia pipientis (assay: Anti-Wolbachia Cell-Based Screen). Settings: 5 µM.
Type: functional
Set-up: scale not given: in the data most compounds retested in dose-response had high values

Row | Compound | Percent Effect [%]
1 | Cc1cc(C[C@@H]2CCC[C@H]2NCc2ccccc2F)on1.O=C(O)CC(O)(CC(=O)O)C(=O)O | 109.7
2 | O=C(C1CCC2(CCN(c3ncccn3)CC2)CO1)N1CCCC1 (stereo unspecified) | 10.33
3 | CC(=O)N1CC(C)CN(Cc2ccon2)c2ccccc21 (stereo unspecified) | 7.641
4 | CCc1nsc(N2CCCN(C(=O)c3ccc(OC)cc3)CC2)n1 | 4.92
5 | CCC(C)N(Cc1ccncc1)C(=O)CCSC (stereo unspecified) | -18.32
6 | Cc1noc(C)c1CN1C[C@@H](N(C)Cc2ccco2)[C@H]2OCCC[C@H]21.O=C(O)C(F)(F)F.O=C(O)C(F)(F)F | 12.06
7 | CC(c1nc(C2CC2)no1)N1CCN(CCOCC(F)(F)F)CC1 (stereo unspecified) | 15.62
8 | COCC(=O)NCc1cccc(OCCN(C)C2CCOCC2)c1 | -0.3867
9 | Cc1cc(C[C@@H]2CCC[C@H]2NCc2cccc(F)c2F)on1.O=C(O)CC(O)(CC(=O)O)C(=O)O | 111.2
10 | O=C(Nc1cc(-c2ccccn2)no1)C1CC1 | -13.86
11 | CCc1cc(O)nc(C2CCCN2C(=O)c2cc(CC)on2)n1 (stereo unspecified) | 115.4
12 | Cc1ccc(CN2CCc3[nH]nc(C(=O)N(C)C)c3C2)s1.O=C(O)C(F)(F)F.O=C(O)C(F)(F)F | -17.1
13 | COc1ccc(F)cc1S(=O)(=O)NCC(O)c1sccc1C (stereo unspecified) | 28.76
14 | COc1ccc(C(C)Nc2ncc(C(N)=O)cc2Cl)c(OC)c1 (stereo unspecified) | 7.521
15 | CCc1noc(C)c1C(=O)NCc1cc[nH]n1 | -9.348
16 | Cn1ccc(C(=O)NC2CCN(c3ncccn3)CC2)cc1=O | 3.49
17 | Cc1[nH]ncc1CCCNC(=O)N1CCCC(c2nncn2C)C1 (stereo unspecified) | 131.8
18 | O=C(C1CC1)N1CCN2C[C@@H](CO)[C@H](c3ccccc3)[C@H]2C1 | 89.49
19 | O=C(O)c1cccnc1N1CCN(Cc2ccc(F)cc2)C(CCO)C1 (stereo unspecified) | -1.62
20 | CC(C)(C)c1cc(C[C@H]2CNCC[C@H]2CC(=O)NCc2cccs2)no1 | 1.711
21 | CN1CCC(Cc2noc(CCc3nc4ccccc4nc3O)n2)CC1 | -2.649
22 | CN1CCCC(c2nnc3n2CCN(S(=O)(=O)c2ccccc2Cl)C3)C1 (stereo unspecified) | 97.31

Row | Compound | Percent Effect [%]
23 | COc1ccc(-c2noc([C@@H]3C[C@@H](O)CN3C3CCN(C)CC3)n2)cc1 | -10.46
24 | Cn1cnnc1S(=O)(=O)C1CCN(S(=O)(=O)c2c(Cl)cccc2Cl)CC1 | -14.3
25 | O=C(CCn1nc(-c2cccs2)oc1=O)Nc1cccc(F)c1 | 101.8
26 | CSc1ncc(CNC(C)c2cnn(-c3ccccc3)c2C)cn1 (stereo unspecified) | 31.2
27 | Cc1cccc(SC2CCN(Cc3nc(CC4CC4)no3)CC2)c1 | -16.83
28 | N#Cc1nccnc1NCCC1CCN(CC(F)(F)F)CC1 | -10.09
29 | CN(C)CCNC(=O)c1ccc(OC2CCN(S(C)(=O)=O)CC2)c(Cl)c1 | -4.841
30 | CCCc1n[nH]c(C2CN(C(=O)Cc3ccc(C)nc3)CCO2)n1 (stereo unspecified) | -3.481
31 | Cc1csc(CNCC2CCCN(C(=O)OC(C)(C)C)C2)n1 (stereo unspecified) | 11.13
32 | COCC[C@]1(O)CCN(S(=O)(=O)c2ccc(C)cc2OC)C[C@H]1C | -114.9
33 | CN1CCC(NC(=O)Nc2ccc(F)c(Br)c2)C1=O (stereo unspecified) | -1.465
34 | COc1ccccc1CN1C(=O)O[C@@H]2CN(c3nccs3)C[C@@H]21 | -9.448
35 | Cc1ncc(S(=O)(=O)Nc2ccnn2C(C)C)[nH]1 | -21.74
36 | O=C(c1ccco1)N1CCCn2cnc(COCC3CC3)c2C1 | -7.899
37 | Cc1csc(CNC(=O)Cc2ccc3c(c2)OCCO3)n1 | -1.573
38 | COC(=O)c1cccc(NC(=O)CCn2nc(-c3cccs3)oc2=O)c1 | -4.824
39 | CN1CCN(CC2CC2)C(=O)C12CCN(C(=O)c1ccnnc1)CC2.O=C(O)C(F)(F)F | -9.864
40 | COCC(=O)N1CCC2(CCN(Cc3ccc(C)cc3)CC2)CC1.O=C(O)C(F)(F)F | -3.723
41 | CSCC1CCCN(c2ncnc3oc(C)nc23)C1 (stereo unspecified) | 100.1
42 | CCN(CC)Cc1ccc(C(=O)NC2CCc3cc(Cl)ccc32)o1 (stereo unspecified) | 1.872
43 | CCc1nc(N)nc(N2CCCC3(CCN(C)CC3)CC2)c1C | 62.58
44 | Cc1nc(C)n(CC2CN(Cc3nc4ccccc4s3)CCO2)n1 (stereo unspecified) | 214.4

Row | Compound | Percent Effect [%]
45 | Cc1cc(C(=O)N2CCN(c3ccncc3Cl)CC2)n(C)n1 | 77.84
46 | CCc1ccc(CN2CCCC(CO)(CCOC)C2)cc1 (stereo unspecified) | -6.434
47 | COc1ccccc1C(C(=O)O)N1CCCN(C2CCCC2)CC1 (stereo unspecified) | -24.96
48 | CCN1CC2(CCN(C(=O)N(C)C)CC2)COc2ccccc2S1(=O)=O | 88.03
49 | Cc1cc(C(=O)NCC2CCC3(CC2)OCCO3)[nH]n1 | -25.64
50 | CC(C)n1ccnc1C1CCCN(c2nc3ccccc3s2)C1 (stereo unspecified) | 8.79
51 | O=C1CC(c2ccccc2)c2snc(C(=O)O)c2N1 (stereo unspecified) | -4.128
52 | Cc1noc(C)c1CN(Cc1cccs1)C1CCS(=O)(=O)C1 (stereo unspecified) | 104.9
53 | Cn1cc(CNC(=O)Nc2ccc(S(=O)(=O)C(F)F)cc2)cn1 | -23.54
54 | CCc1cnc(N)nc1NCCC(=O)NC1CCCCC1 | 31.74
55 | CSCC(=O)N1CCC2(CC1)c1ccccc1CC2O (stereo unspecified) | -1.136
56 | Cn1cc(CN2CCC[C@]3(C(=O)O)CN(c4ncccn4)C[C@@H]3C2)cn1.O=C(O)C(F)(F)F | 8.279
57 | CN1C[C@@H](n2cnc(-c3ccccc3)c2-c2ncc[nH]2)C[C@H]1C(=O)O | -3.61
58 | Cc1ncc(C(=O)N2CCCC(n3cccn3)C2)s1 (stereo unspecified) | 111.9
59 | O=C(NCCCN1CCOCC1)c1cc(-c2ccc3c(c2)CCO3)n[nH]1 | -1.634
60 | CCOc1ccc(CC(CNC(=O)c2sccc2C)C(N)=O)cc1 (stereo unspecified) | 1.626
61 | CCc1nc2n(n1)CC(NCC(=O)Nc1cc(C)on1)CC2 (stereo unspecified) | -10.03
62 | Cn1cnnc1C1CCCN(C(=O)NCCNc2ccccn2)C1 (stereo unspecified) | 14.43
63 | Cc1ccc2c(c1)[C@@H](CC(=O)N1CCN(C)CC1)CCO2 | 86.47
64 | Cc1ccc(F)cc1NC(=O)C1CCCN1C(=O)C(C)C (stereo unspecified) | -3.665
65 | Cc1nnc(CN(C)CC(=O)N2CCCC(C)CC2)n1C (stereo unspecified) | -6.061
66 | COc1ccc(Cn2ccnc2)cc1F | 137.9

— ChEMBL document CHEMBL3988442, “University of Dundee, Small-Polar-MMV Screening Library” (2021)
